{"source": "PubChem BioAssay AID709", "about": "(SRMLSC, 2007)", "note": "The campaign covered roughly 65,000 compounds. About 3,600 (5.5%) were called active. The entries come from a sample that favours actives as a whole. Values without a mark were called inactive.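 The calls were made as follows: active = at 10 µM, mean starting fluorescence two-fold or more over control wells; inactive = the rest.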"}
{"test": "intrinsic fluorescence of library compounds, ex339/em460 – biochemical, MLSMR library, data from DPM-DC assay, artefact control, profiling panel (AID 709);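 also: signal is the first read of a kinetic run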", "details": "compound autofluorescence, ex339/em460 nm, NADH buffer; at 10 µM; active compounds read high; 1 = no-compound wells, NADH background"}
{"smiles": "O=C1NC2(CCCCC2)N=C1c1ccccc1", "fluorescence fold increase": 1.08}
{"smiles": "O=C(Cc1ccccc1)n1nc(-c2ccccc2)nc1NCc1ccco1", "fluorescence fold increase": 1.13}
{"smiles": "COc1cc(NC(=O)N2CCOCC2)cc(OC)c1", "fluorescence fold increase": 1.07}
{"smiles": "COc1ccc(OC)c2sc(NC(=O)C3COc4ccccc4O3)nc12", "note": "(stereo unspecified)", "fluorescence fold increase": 1.19}
{"smiles": "Cn1c2ccccc2c2c(C(=O)N3CCN(c4ccc(F)cc4)CC3)cn(C3CCCC3)c(=O)c21", "fluorescence fold increase": 1.57}
{"smiles": "CCOC(=O)N1CCN(C(=O)CN(C2CCCCC2)S(C)(=O)=O)CC1", "fluorescence fold increase": 1.07}
{"smiles": "CCc1ccc2oc(-c3ccc(N)cc3)nc2c1", "fluorescence fold increase": "2.12 (active)"}
{"smiles": "Cn1cccc1Cc1nnc(SCC(=O)NCCc2ccccc2)n1-c1ccc(F)cc1", "fluorescence fold increase": 1.12}
{"smiles": "Cc1c(C)c2cc3c4c(oc3c(C)c2oc1=O)CCCC4", "fluorescence fold increase": 1.64}
{"smiles": "CSc1nc(N)c(C#N)c(-c2ccccc2Cl)c1C#N", "fluorescence fold increase": 1.19}
{"smiles": "O=c1c2[nH]c3ccc(Cl)cc3c2ncn1Cc1ccccn1", "fluorescence fold increase": 1.12}
{"smiles": "Cc1cc(=O)[nH]c(SCC(N)=O)c1C#N", "fluorescence fold increase": 1.12}
{"smiles": "CCOc1ccccc1-n1c(SCC(=O)N2CCCC2)nnc1-c1ccoc1C", "fluorescence fold increase": 1.07}
{"smiles": "CC1CCCN(C(=O)Cn2c(=O)oc3ccccc32)C1", "note": "(stereo unspecified)", "fluorescence fold increase": 1.09}
{"smiles": "CCOC(=O)CSc1nc2c(c(=O)n(Cc3ccccc3Cl)c(=O)n2C)n1C", "fluorescence fold increase": 1.06}
{"smiles": "O=C(COC(=O)c1ccc(Oc2ccccc2)cc1)Nc1nnc(-c2ccccc2)o1", "fluorescence fold increase": 1.19}
{"smiles": "CC(C)C[C@H](NC(=O)[C@@H]1O[C@H]1C(=O)O)C(=O)NCCCCN=C(N)N", "fluorescence fold increase": 1.01}
{"smiles": "O=C(O)CCC(=O)N(Cc1cccs1)Cc1cccs1", "fluorescence fold increase": 1.09}
{"smiles": "Fc1ccc(-c2nnc3sc(-c4ccc5c(c4)OCO5)nn23)cc1", "fluorescence fold increase": "2.05 (active)"}
{"smiles": "C#CCNc1nc(C(C)C)nc2c1nnn2Cc1ccccc1F", "fluorescence fold increase": 1.04}
{"smiles": "COc1ccc(C(=O)c2oc3ccc(Br)cc3c2NC(C)=O)cc1", "fluorescence fold increase": 1.11}
{"smiles": "CCOC(=O)C1CCN(C(=O)Cn2cc(C#N)c3ccccc32)CC1", "fluorescence fold increase": 1.19}
{"smiles": "O=S(=O)(Nc1ccc2nc(-c3ccco3)[nH]c2c1)c1ccccc1", "fluorescence fold increase": "2.12 (active)"}
{"smiles": "CCOC(=O)CSc1nnc(NC(=O)c2cccc(S(=O)(=O)N3CCCC3)c2)s1", "fluorescence fold increase": 1.07}
{"smiles": "O=C1CC(c2cccc(Br)c2)C2=C(CCCC2=O)N1", "note": "(stereo unspecified)", "fluorescence fold increase": "2.04 (active)"}
{"smiles": "CCC(C)(C)n1nnnc1C(c1cccs1)N1CCN(c2nc3ccccc3s2)CC1", "note": "(stereo unspecified)", "fluorescence fold increase": 1.35}
{"smiles": "CC(=O)Cc1nsc(NC(=O)c2ccc(COc3ccc(C)cc3)o2)n1", "fluorescence fold increase": 1.06}
{"smiles": "CN1CCN(Cc2c(O)ccc3c2oc(=O)c2ccccc23)CC1", "fluorescence fold increase": 1.15}
{"smiles": "CCC(c1nnnn1Cc1ccccc1)N(Cc1cc2cc(OC)ccc2[nH]c1=O)CC1CCCO1", "note": "(stereo unspecified)", "fluorescence fold increase": 1.46}
{"smiles": "Cc1cccn2c(=O)c3cc(C#N)c(=O)n(CCCN4CCOCC4)c3nc12", "fluorescence fold increase": "3.03 (active)"}
{"smiles": "O=c1[nH]c(-c2ccccc2)c(-c2ccccc2)[nH]1", "fluorescence fold increase": "3.71 (active)"}
{"smiles": "O=C(Nc1ccncc1)c1c(F)cccc1F", "fluorescence fold increase": 1.11}
{"smiles": "CCOC(=O)c1cc2occc2n1CC(=O)NC1CCC(C)CC1", "note": "(stereo unspecified)", "fluorescence fold increase": 1.03}
{"smiles": "Cc1nc2c(-c3ccccc3)c(C)[nH]n2c(=O)c1Cl", "fluorescence fold increase": "2.16 (active)"}
{"smiles": "O=C(Oc1ccc(-c2nc(-c3ccccn3)no2)cc1)c1ccccc1", "fluorescence fold increase": 1.09}
{"smiles": "Cc1cc(N2C(=O)c3ccc(C(=O)NCc4ccccc4)cc3C2=O)no1", "fluorescence fold increase": 1.1}
{"smiles": "O=C1[C@@H]2C(Cc3ccc(O)cc3)NC3(C(=O)Nc4ccc(F)cc43)[C@@H]2C(=O)N1c1ccc(F)cc1", "note": "(stereo partly specified)", "fluorescence fold increase": 1.1}
{"smiles": "Cc1ccc(C(c2nnnn2CS(=O)(=O)c2ccc(C)cc2)N2CCC(C(N)=O)CC2)cc1", "note": "(stereo unspecified)", "fluorescence fold increase": 1.03}
{"smiles": "Cc1cccc(N2CC(C)Cn3c2nc2c3c(=O)n(CC(=O)OCc3ccccc3)c(=O)n2C)c1", "note": "(stereo unspecified)", "fluorescence fold increase": 1.1}
{"smiles": "CCCCCC(=O)Nc1ccc2oc(-c3ccncc3)nc2c1", "fluorescence fold increase": "3.72 (active)"}
{"smiles": "Cc1cc(C)nc(N2CCN(c3ncnc4c3oc3ccccc34)CC2)n1", "fluorescence fold increase": 1.27}
{"smiles": "COc1cc(OC)cc(C(=O)Nc2ccc(-c3nc4ccccc4o3)c(O)c2)c1", "fluorescence fold increase": "2.11 (active)"}
{"smiles": "CN1C(=O)c2ccc(NC(=O)c3c(F)c(F)c(F)c(F)c3F)cc2C1=O", "fluorescence fold increase": "2.11 (active)"}
{"smiles": "Cc1cccc(N2CCN(Cc3c(C)n(C)n(-c4ccccc4)c3=O)CC2)c1C", "fluorescence fold increase": 1.01}
{"smiles": "Cc1nc2c(c(=O)n1Cc1ccco1)c1nc3ccccc3nc1n2Cc1ccccc1", "fluorescence fold increase": "2.65 (active)"}
{"smiles": "CCOC(=O)c1nc(N)sc1C(=O)OCC", "fluorescence fold increase": 1.12}
{"smiles": "Cc1ccc2c(c1)N(CCCC(=O)NCc1cccnc1)C(=O)CO2", "fluorescence fold increase": 1.1}
{"smiles": "CCN(CC)CCNC(=O)C1c2ccccc2C(=O)N(C)C1c1cn(C)c2ccccc12", "note": "(stereo unspecified)", "fluorescence fold increase": 1.07}
{"smiles": "COc1ccc(-c2ccnc(SCC(=O)N3CCOCC3)n2)cc1", "fluorescence fold increase": 1.54}
{"smiles": "Cc1noc(COc2ccccc2OCC(O)CNC(C)(C)C)n1", "note": "(stereo unspecified)", "fluorescence fold increase": 1.04}
{"smiles": "COC(=O)c1sc(=S)n(-c2ccccc2)c1N", "fluorescence fold increase": 1.02}
{"smiles": "CCC1CCCCN1C(=O)Nc1cccc(NC(=O)N2CCCCC2CC)c1", "note": "(stereo unspecified)", "fluorescence fold increase": 1.13}
{"smiles": "CC(=O)Nc1ccc(S(=O)(=O)Nc2ccc(N3CCOCC3)c(F)c2)cc1", "fluorescence fold increase": 1.1}
{"smiles": "Cc1ccc2nc(-c3ccccc3)cc(C(=O)O)c2c1", "fluorescence fold increase": 1.22}
{"smiles": "CCOC(=O)c1sc(NC(=O)C(CC)Sc2nccn2C)nc1C", "note": "(stereo unspecified)", "fluorescence fold increase": 1.08}
{"smiles": "CCOC(=O)N1CCC(NC(=O)CN2C(=O)COc3ccc(C(C)(C)C)cc32)CC1", "fluorescence fold increase": 1.02}
{"smiles": "Cc1c(C(=O)OCC(=O)N(CCC#N)c2ccccc2)oc2c1ccc1ccccc12", "fluorescence fold increase": "2.16 (active)"}
{"smiles": "CCOC(=O)c1cc2n(c1C)-c1ccccc1C2=O", "fluorescence fold increase": 1.02}
{"smiles": "CC(c1nnc(SCC(=O)Nc2sccc2C#N)n1-c1ccc(Cl)cc1)N(C)C", "note": "(stereo unspecified)", "fluorescence fold increase": 1.06}
{"smiles": "CCCOc1ccc(CN(CCO)CCO)cc1C(=O)OC", "fluorescence fold increase": 1.07}
{"smiles": "O=C(Nc1ccc(-c2nnc(-c3ccccc3)o2)cc1)C1CCCO1", "note": "(stereo unspecified)", "fluorescence fold increase": 1.79}
{"smiles": "C=CCn1c(N)c(C(=O)OCC(C)C)c2nc3ccccc3nc21", "fluorescence fold increase": "3.79 (active)"}
{"smiles": "CSc1nc(O)c(Cc2ccccc2)c(=O)[nH]1", "fluorescence fold increase": 1.07}
{"smiles": "COCc1nnc(NC(=O)CS(=O)(=O)Cc2ccccc2)s1", "fluorescence fold increase": 1.1}
{"smiles": "CC(=O)c1cc(-c2ccccc2)[nH]c1N1CCCC1", "fluorescence fold increase": 1.05}
{"smiles": "CN1c2ccccc2-c2nc3ccccc3n2C1c1ccco1", "note": "(stereo unspecified)", "fluorescence fold increase": "2.31 (active)"}
